Assay outcomes: PubChem BioAssay, National Center for Advancing Translational Sciences (NCATS)
TGFb SMAD3 inh – inhibitors of TGF-b signaling; HepG2 CAGA-GFP TGF-b/SMAD3 reporter, GFP fluorescence, 18 h; TGF-beta stimulated, 500 pg/mL final; AID 588855; hit rate 1.2% among 410,000; Potency, µM (highest dose often 46.1 µM), hits mostly inhibitors; further: nearly all actives have a fitted effect of over 65% in size
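GFP signal (ex488/em500-530) from TGF-beta-stimulated HEPG2 CAGA-GFP cells, 500 pg/mL final, 18 h at 37 degrees C in DMEM plus 1% FBS, normalized to unstimulated and DMSO-stimulated controls.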
DT40 TDP1 CPT – DT40-hTDP1 cell growth loss with CPT. chicken DT40 Tdp1-/-;hTDP1 cells + 20 nM CPT, ATP luminescence, 48 h. Potency, µM (top dose mostly 46.2 µM), usual class: inhibitors. hit rate 12% among 420,000; further: nearly all actives have a fitted effect of over 55% in size
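Cell growth measured by CellTiter-Glo luminescence after a minimum 48 h, 37 C compound exposure with 20 nM CPT in Tdp1-knockout DT40 cells stably expressing hTDP1, seeded 400/well; qHTS titration format.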
HT1080NT lethal – kills 2HG-producing HT-1080-NT fibrosarcoma cells | HT-1080-NT fibrosarcoma viability, CellTiter-Glo ATP luminescence, 48 h | Potency, µM (series often up to 46.1 µM), actives largely listed as cytotoxic | hit rate 1.6% among 360,000 | AID 686970;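 further: NT is the 2HG producing partner of a matched IDH1 knockdown line; nearly all actives have a fitted effect of over 55% in size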
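Fibrosarcoma NT cells, 750 per well in 5% FBS RPMI, were exposed to compound for 48 hours. Viability: CellTiter-Glo luminescence.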
HT1080 IDH1KD tx – HT-1080 IDH1 knockdown cell toxicity (counter line) | Potency, µM (doses to about 46.1 µM), hits mostly cytotoxic | hit rate 2% among 360,000 | HT-1080 IDH1 knockdown viability, ATP luminescence, 48 h
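HT-1080-IDH1KD cells (IDH1 knocked down), 750/well in RPMI with 5% FBS, treated with compound 48 h at 37 degrees C. Viability by CellTiter-Glo luminescence, normalised to DMSO and no-cell wells; concentration-response curves classed.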
DT40 TDP1 no CPT – qHTS for Inhibitors of human tyrosyl-DNA phosphodiesterase 1 (TDP1): qHTS in cells in absence of CPT; DT40 Tdp1-/- hTDP1 cells, no CPT, ATP luminescence, 48 h; Potency, µM (titrated, usually from 46.2 µM), usual class: inhibitors; hit rate 15% among 420,000; AID 686978, 2013; further: nearly all actives have a fitted effect of over 55% in size
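Growth kinetics read by CellTiter-Glo luminescence after ≥48 hr at 37 °C. Cells: DT40 Tdp1-/- stably carrying human TDP1, 400 per well, compound exposure in the absence of CPT (DMSO vehicle).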
HepG2 viability – counter-screen for TGF-b inhibitors: cytotoxicity in HepG2 cells; HepG2 CAGA-GFP viability, ATP luminescence, 18 h; Potency, µM (series often up to 46.1 µM), hits mostly cytotoxic; hit rate 0.76% among 410,000
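HepG2 CAGA-GFP cells (1000/well, DMEM with 1% FBS) received compound, then TGF-beta at 500 pg/mL final, and were incubated 18 hours at 37 degrees C. Viability was read by CellTiter-Glo luminescence. Media-only wells were set as complete cell-killing and DMSO as no toxicity.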
Each line names hits and unclear results; the compound was inactive in the other large screens. Sampled rows, rich in hits. Any-hit rate of the full collection: about 17%. The call rests on the fitted dose curve; in most records, active means well fitted curve in the direction sought with a large enough effect; inconclusive means small, poorly fitted or top-dose-only effect, or another doubt; inactive means no such curve, though single readings can be large; an effect the other way counts as inactive or inconclusive.

COC(=O)C[C@H]1C[C@H]2c3cc(NC(=O)C4CCOCC4)ccc3O[C@H]2[C@@H](CO)O1	none
Cc1ccc(NC(=O)CCC(=O)N2CCC(C)CC2)c([N+](=O)[O-])c1	none
Cc1ncc2c(c1CNC(=O)/C=C/c1cccs1)CCN(C(=O)C1CCCO1)C2 (stereo not drawn)	none (no result: TGFb SMAD3 inh, HT1080NT lethal, HT1080 IDH1KD tx, HepG2 viability)
CC1CCN(CCCNC(=O)c2ccc3c(Cl)c4c(nc3c2)CCCC4)CC1	DT40 TDP1 CPT 13µM, HT1080NT lethal inconclusive, HT1080 IDH1KD tx 21µM, DT40 TDP1 no CPT 3.7µM
Cc1ccc(S(=O)(=O)N2CCC(C(=O)NCCCN3CCOCC3)CC2)cc1C	none
CC1(C)CC(=O)C=C(c2ccc(-c3ccccc3)cc2)C1=O	DT40 TDP1 CPT inconclusive, DT40 TDP1 no CPT 26µM
CCCCC(=O)NC1(C(F)(F)F)C(=O)N(CC(C)C)C2=C1C(=O)CC(C)(C)C2 (stereo not drawn)	DT40 TDP1 CPT inconclusive, DT40 TDP1 no CPT inconclusive
c1csc(CCNc2ncnc3sc4c(c23)CCC4)c1	TGFb SMAD3 inh inconclusive, DT40 TDP1 CPT 3.66µM, HT1080 IDH1KD tx inconclusive, DT40 TDP1 no CPT 8.2µM
COc1ccc(OC)c(C(C[N+](=O)[O-])c2c(C)cc3ccccn23)c1 (stereo not drawn)	DT40 TDP1 CPT 2.1µM, HT1080NT lethal 23µM, HT1080 IDH1KD tx 18µM, DT40 TDP1 no CPT 2.9µM
NCCCC[C@H]1CNC(=S)N1CCc1cccc(F)c1	DT40 TDP1 CPT inconclusive
CCN(CC(=O)Nc1ccc(C(=O)Nc2ccc(OC)cc2)cc1)Cc1nc2ccccc2c(=O)[nH]1	DT40 TDP1 CPT inconclusive, DT40 TDP1 no CPT 23µM
C[C@@H](NC(=O)c1[nH]cnc1C(=O)Nc1ccon1)c1ccccc1	DT40 TDP1 CPT 16µM, HT1080 IDH1KD tx inconclusive, DT40 TDP1 no CPT inconclusive
COc1ccc(C(=O)CN2C3=NCCCN3c3ccccc32)cc1OC	DT40 TDP1 CPT 21µM, DT40 TDP1 no CPT 16µM
COc1cc(CN2CCN(c3cccc(C)c3C)CC2)cc(Br)c1O	TGFb SMAD3 inh inconclusive, DT40 TDP1 CPT 13µM, HT1080NT lethal inconclusive, HT1080 IDH1KD tx inconclusive, DT40 TDP1 no CPT 21µM
COc1ccccc1CNS(=O)(=O)c1ccc2c(c1)NC(=O)CO2	none
C[C@@H](C(=O)Nc1ccc2ccccc2c1)[C@H]1C[C@]1(C)[C@H](NS(=O)(=O)c1ccccc1)c1ccccc1	DT40 TDP1 CPT inconclusive, DT40 TDP1 no CPT 21µM
O=C(CCC(=O)Nc1ccc(F)cc1)N/N=C/c1ccccc1	none
COc1cccc(/C=N/NC(=O)CCc2c(C)n[nH]c2C)c1O	TGFb SMAD3 inh inconclusive, DT40 TDP1 CPT inconclusive, HT1080 IDH1KD tx inconclusive, DT40 TDP1 no CPT inconclusive
COc1ccc(-c2oc3ccc(-c4cc(OC)c(OC)c(OC)c4)cc3c2-c2ccc(OC)nc2)cc1	DT40 TDP1 CPT 15µM, DT40 TDP1 no CPT 12µM
O=C(CN(C(=O)CNC(=O)c1ccco1)c1ccc2c(c1)OCCO2)NC1CCCC1	none
COc1cc(NC(=O)c2ccc(S(=O)(=O)N(C)C)cc2)cc(OC)c1OC	none
COc1ccc(C)cc1COC(=O)c1[nH]c(C)c(C(C)=O)c1C	DT40 TDP1 CPT 21µM, DT40 TDP1 no CPT 16µM
O=C1/C(=C/c2ccncc2)SC(=S)N1N1CCOCC1	DT40 TDP1 CPT 13µM, DT40 TDP1 no CPT inconclusive
CCC(CC)C(=O)N(CCc1ccc(OC)cc1)Cc1nc2ccccc2c(=O)[nH]1	TGFb SMAD3 inh inconclusive, DT40 TDP1 CPT 23µM, HT1080NT lethal inconclusive, HT1080 IDH1KD tx 7.1µM, DT40 TDP1 no CPT 21µM
CCOc1cc(CNCC(C)C)cc(Cl)c1OCc1ccccc1	DT40 TDP1 CPT inconclusive, DT40 TDP1 no CPT 20.6µM
Cc1ccc(-n2c(C)cc(/C([O-])=C(/C(=S)Nc3ccc(F)c(Cl)c3)[n+]3ccccc3)c2C)cc1	DT40 TDP1 CPT 23µM, DT40 TDP1 no CPT 23µM
COCC(=O)N1CCC2(CC1)CCN(c1ccccn1)CC2	none (no result: TGFb SMAD3 inh, HT1080NT lethal, HT1080 IDH1KD tx, HepG2 viability)
COc1cccc(OCc2cc(C(=O)N3CCNC(=O)C3Cc3ccccc3)no2)c1 (stereo not drawn)	DT40 TDP1 CPT inconclusive
NC1C(N)C(N)C1N (stereo not drawn)	none (no result: TGFb SMAD3 inh, HepG2 viability)
CC(C)C[C@H](NC(=O)Nc1ccc(Oc2ccccc2)cc1)C(=O)O	none
